BoNT-A LC inh2 – BoNT A light chain protease inhibition; multiplex microsphere protease substrate cleavage, flow cytometry; inhibition, % at 10 µM; actives 0.17% (n = 360,000); note: plate controls were buffer without enzyme for full effect and enzyme alone for no effect
Anthrax LF inh2 – blocks Bacillus anthracis lethal factor protease; actives 0.12% (n = 360,000); AID 588501; inhibition, % at 10 µM; P15917; multiplex microsphere protease cleavage assay, LF; note: plate controls were buffer without enzyme for full effect and enzyme alone for no effect
BoNT F protease – inhibitors of Botulinum neurotoxin F light chain protease | inhibition, % at 10 µM | AID 588497 | Multiplex microsphere protease cleavage assay, flow cytometry | actives 0.22% (n = 360,000); in the data active = inhibition above about 35%, passing the limit was not always enough; inconclusive = no clear call, values can overlap the other calls; note: plate controls were buffer without enzyme for full effect and enzyme alone for no effect
PriA SSB inh – blocks PriA binding to SSB C-terminal tail. actives 0.6% (n = 430,000). inhibition, % at 33 µM. AlphaScreen SSBct-PriA binding, biotinylated peptide. AID 1272365; in the data active = inhibition mostly above about 37%, no sharp cut-off; inactive = mostly below about 20%;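 note: plate controls were negative control peptide for no effect and reference peptide for full effect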
Bead autofluor – flagged as autofluorescent in microsphere protease counterscreen; fluorescence intensity (concentration not given with the values); compound autofluorescence counterscreen, microsphere flow cytometry; hits give high values; actives 3.1% (n = 360,000); in the data active = fluorescence intensity above about 16000; inconclusive = no clear call, values can overlap the other calls
MazF activator – increases E. coli MazEF RNase cleavage of RNA | P0AE70 | FAM/BHQ RNA-DNA oligo cleavage fluorescence, 5 h | activation, % at 20 µM | actives 0.32% (n = 350,000); in the data active = activation above about 50%
Target sequence (P0AE70 whole entry, looked up): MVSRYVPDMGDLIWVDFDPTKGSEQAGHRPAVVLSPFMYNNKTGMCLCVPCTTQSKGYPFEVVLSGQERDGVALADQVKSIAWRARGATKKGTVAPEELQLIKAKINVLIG
Numbers without * were called inactive. The list is not random: actives were taken first. Their share in the collection is about 3.3%. Cut-off read from the data, not from the text of the source, unless noted: active = inhibition above about 30%; inconclusive = no clear call, values can overlap the other calls; inactive = below that.

O=C(CSCc1ccc(Br)cc1)N1CCOCC1 was read as BoNT-A LC inh2 0, Anthrax LF inh2 0, BoNT F protease -2, PriA SSB inh -3, Bead autofluor 10667 and MazF activator 5.
N=C(N)N=C1NC(=O)C(Cc2ccccc2)S1 (centres undefined) was read as PriA SSB inh -9.
For O=C(c1cccc(-c2ccccc2)c1)N1CC[C@@H](N2CCC(O)CC2)[C@H](O)C1 the results were BoNT-A LC inh2 -1, Anthrax LF inh2 8, BoNT F protease 11, PriA SSB inh 0, Bead autofluor 19128* and MazF activator -1.
Screening O=S(=O)(/C=C/c1ccccc1)NC1CCCCCC1 returned BoNT-A LC inh2 -1, Anthrax LF inh2 -2, BoNT F protease 0, PriA SSB inh -10, Bead autofluor 3527 and MazF activator -14.
For COc1ccc(C2=NOC3(CC(=O)N(c4ccc(C)cc4)C3=O)C2)c(OC)c1 (centres undefined) the results were BoNT-A LC inh2 2, Anthrax LF inh2 1, BoNT F protease 3, PriA SSB inh -15, Bead autofluor 22248* and MazF activator 4.
COc1ccc(/C=C/C(=O)NCc2c(C)nn(C)c2C)cc1COc1ccc(Br)cc1 was read as BoNT-A LC inh2 3, Anthrax LF inh2 -3, BoNT F protease 20, PriA SSB inh -2, Bead autofluor 8036 and MazF activator 1.
`COc1ccc(C)c2sc(N(CCN(C)C)C(=O)CCOc3ccccc3)nc12` gave PriA SSB inh 15.
`COC[C@@](C)(O)CNC(=O)c1cccc(OC)c1OC` gave PriA SSB inh -12.
For Cc1cccc(N2CCN(C(=O)CSCc3c(C)noc3C)CC2)c1C the results were BoNT-A LC inh2 0, Anthrax LF inh2 1, BoNT F protease -2, PriA SSB inh 6, Bead autofluor 23925* and MazF activator 8.
For CC(NC(=O)COc1ccccc1-c1ccccc1)c1ccccc1 (centres undefined) the results were BoNT-A LC inh2 -1, Anthrax LF inh2 -1, BoNT F protease -2, PriA SSB inh -10, Bead autofluor 2487 and MazF activator 6.
`NC(=O)NC(=O)CC1SC(=NN=C2CSC(=O)N2)NC1=O` (centres undefined) gave PriA SSB inh 74*.
Screening CNC(=O)c1cc(S(=O)(=O)N(C)C)ccc1Cl returned BoNT-A LC inh2 1, Anthrax LF inh2 -2, BoNT F protease 0, PriA SSB inh -16, Bead autofluor 22686* and MazF activator 0.
`C=CCn1c(=O)c2c3c(sc2n2c(Nc4ccc(C(=O)OCC)cc4)nnc12)CCCC3` gave BoNT-A LC inh2 -3, Anthrax LF inh2 1, BoNT F protease -8, PriA SSB inh -13, Bead autofluor 17959* and MazF activator -11.
CCCCOC(=O)C1=C(C)Nc2ncnn2C1c1cc(OC)c(OC)cc1OC (centres undefined) was read as BoNT-A LC inh2 0, Anthrax LF inh2 -1, BoNT F protease -1, PriA SSB inh 8, Bead autofluor 23316* and MazF activator 0.
For CSc1nc(N)nc(SCC(=O)CC(=O)OC(C)C)c1C#N the results were BoNT-A LC inh2 inconclusive, Anthrax LF inh2 0, BoNT F protease -3, PriA SSB inh -15, Bead autofluor 20850* and MazF activator 6.
Screening O=C(Nc1cccc(-c2nc3ccccc3s2)c1)c1ccc(Oc2ccc(C(=O)Nc3cccc(-c4nc5ccccc5s4)c3)cc2)cc1 returned PriA SSB inh -28.
Screening Cc1nc(SCC(=O)Nc2ccccc2)c2oc3ccccc3c2n1 returned BoNT-A LC inh2 0, Anthrax LF inh2 -1, BoNT F protease 3, PriA SSB inh -15, Bead autofluor 2772 and MazF activator -3.
Screening COc1cccc(-c2ccc(=O)n(CC(=O)NCCN3CCOCC3)n2)c1 returned BoNT-A LC inh2 -5, Anthrax LF inh2 -2, BoNT F protease -8, PriA SSB inh -3, Bead autofluor 25197* and MazF activator -7.
`Cc1ccc(CSCC(=O)Nc2ccc3c(c2)OCO3)cc1` gave BoNT-A LC inh2 0, Anthrax LF inh2 -5, BoNT F protease -1, PriA SSB inh -2, Bead autofluor 22179* and MazF activator 9.
For CCn1cc([N+](=O)[O-])c(C(=O)Nc2c(C)nn(Cc3c(F)c(F)c(F)c(F)c3F)c2C)n1 the results were BoNT-A LC inh2 4, Anthrax LF inh2 0, BoNT F protease 4, PriA SSB inh -6, Bead autofluor 20974* and MazF activator 8.
Screening Cc1cc(NCCCn2ccnc2)n2ncc(-c3ccc(Cl)cc3)c2n1 returned BoNT-A LC inh2 inconclusive, Anthrax LF inh2 -8, BoNT F protease -2, PriA SSB inh 43*, Bead autofluor 22244* and MazF activator 3.
Screening Cc1cc(=O)[nH]c(-n2nc(C3CC3)cc2N)n1 returned PriA SSB inh -14.
Screening Cc1ccc(Cl)c(OC(=O)c2ccc(N3CCOCC3)c([N+](=O)[O-])c2)c1 returned BoNT-A LC inh2 0, Anthrax LF inh2 2, BoNT F protease -3, PriA SSB inh 45*, Bead autofluor 2008 and MazF activator -2.
For Cc1ccc2nc(SCC(=O)c3ccc4c(c3)OCO4)[nH]c2c1 the results were BoNT-A LC inh2 0, Anthrax LF inh2 -9, BoNT F protease 3, PriA SSB inh -9, Bead autofluor 5248 and MazF activator 3.
For O=C(NCCOc1cc(N2CCCCC2)ncn1)C1CCN(c2ccc(-c3ccccc3)nn2)CC1 the results were PriA SSB inh -5.
For CCCCNC(=O)COC(=O)c1ccc(NS(=O)(=O)c2ccc3c(c2)OCCO3)cc1 the results were BoNT-A LC inh2 -6, Anthrax LF inh2 1, BoNT F protease -7, PriA SSB inh -17, Bead autofluor 21536* and MazF activator -10.
COCCCN(C(=O)c1ccccc1)c1nc(-c2ccc(OC)cc2)cs1 was read as BoNT-A LC inh2 -3, Anthrax LF inh2 -10, BoNT F protease 2, PriA SSB inh -12, Bead autofluor 3041 and MazF activator -3.
For O=C(COc1ccc(S(=O)(=O)NCc2ccccc2)cc1Cl)N1CCOCC1 the results were BoNT-A LC inh2 0, Anthrax LF inh2 0, BoNT F protease 0, PriA SSB inh -14, Bead autofluor 23739* and MazF activator -3.
COc1cccc(-n2c(SCC#N)nnc2-c2cnccn2)c1 was read as BoNT-A LC inh2 3, Anthrax LF inh2 -8, BoNT F protease 4, PriA SSB inh 0, Bead autofluor 15146 and MazF activator 11.
For COc1cccc(OCCn2ccnc2)c1 the results were BoNT-A LC inh2 0, Anthrax LF inh2 -3, BoNT F protease 0, PriA SSB inh -2, Bead autofluor 23533* and MazF activator -1.
For CN(CCc1ccccn1)Cc1ccc(Cl)cc1 the results were BoNT-A LC inh2 0, Anthrax LF inh2 0, BoNT F protease -3, PriA SSB inh -7, Bead autofluor 20900* and MazF activator 5.
`CCC(C)NC(=O)c1ccccc1NC(=O)CN(c1ccc(OC)cc1)S(C)(=O)=O` (centres undefined) gave BoNT-A LC inh2 0, Anthrax LF inh2 0, BoNT F protease -1, PriA SSB inh -15, Bead autofluor 23469* and MazF activator 6.
For CCOC(=O)CN1CCC(Cn2ccnc2C)CC1 the results were PriA SSB inh -4.

Screening results as filed in PubChem BioAssay.
